Assay [1] can be described thus: CCTE_Mundy_HCI_Cortical_NOG_NeuriteLength: CCTE's Neurite Outgrowth Assay in rat cortical cells for Neurite Length, Mundy Lab (AID 2284213).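 Also: neurites imaged about 48 to 50 h after chemical exposure began.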 In outline:
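First, rat primary cortical cells were plated and, 2 h later, given test chemical as a 1/10 dilution. Finally, βIII-tubulin immunostaining enabled automated imaging of neurite length.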

The nature of assay [2]: CCTE_Mundy_HCI_Cortical_Synap_Neur_Matur_NeuriteLength: CCTE's Synaptogenesis and Neurite Maturation Assay in rat cortical cells for Neurite Length, Mundy Lab (AID 2284214). In outline:
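Neurite length quantified by automated high-content imaging of MAP2, synaptophysin and Hoechst staining. Rat cortical cells received chemical from DIV 7 to DIV 12 […], glial growth arrested by AraC at DIV 5; DMSO baseline.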

The nature of assay [3]: CCTE_Mundy_HCI_Cortical_Synap_Neur_Matur_SynapseCount: CCTE's Synaptogenesis and Neurite Maturation Assay in rat cortical cells for Synapse Count, Mundy Lab (AID 2284218). An outline of the steps:
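High-content imaging of synaptophysin puncta per MAP2-positive neuron (Hoechst nuclei) in rat cortical cells exposed DIV 7–12 after glial arrest with AraC at DIV 5; decrease relative to DMSO scored.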

A short description of assay [4]: CCTE_Mundy_HCI_Cortical_Synap_Neur_Matur_NeuriteCount: CCTE's Synaptogenesis and Neurite Maturation Assay in rat cortical cells for Neurite Count, Mundy Lab (AID 2284222).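 Also: exposure from day 7 to day 12 in vitro with readout at day 12.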 In outline:
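Chemical exposure runs DIV 7–12 in rat cortical cultures, glia suppressed by AraC at DIV 5; measurement is at DIV 12. Imaging-derived neurite counts are fitted against DMSO baseline.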

A short description of assay [5]: CCTE_Mundy_HCI_Cortical_Synap_Neur_Matur_CellBodySpotCount: CCTE's Synaptogenesis and Neurite Maturation Assay in rat cortical cells for Cell Body Spot Count, Mundy Lab (AID 2284223). In outline:
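Rat primary cortical cultures received AraC at DIV 5 to arrest glia, were dosed with chemical at DIV 7 with media change, and were fixed at DIV 12 (288.33 h). Synaptophysin puncta on MAP2-positive cell bodies per neuron were counted by high-content imaging versus DMSO.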

Assay [6] in a line: UKN2_HCS_IMR90_cell_viability: Viability Assessment in the University of Konstanz (UKN) Leist Lab Neural Crest Cell Migration Assay in human induced IMR90 Pluripotent Stem Cells (UKN2) (AID 2284233).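 Also: cells exposed to compound for 24 h after a 24 h migration phase.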 An outline of the steps:
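After calcein-AM/Hoechst staining, viability is quantified by high-content fluorescence imaging, relative to DMSO, in iPSC (IMR90)-derived neural crest cells. Exposure lasts 24 h, starting after a 24 h migration period on PLO/laminin/fibronectin coating.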

Assay [7] can be described thus: CCTE_Mundy_HCI_Cortical_NOG_NeuronCount: CCTE's Neurite Outgrowth Assay in rat cortical cells for Neuron Count, Mundy Lab (AID 2284236; active = hit-call score of the fitted dose curve at least 0.9, where 1 is the maximum;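 also: neurons counted by imaging betaIII-tubulin and Hoechst stained cortical cells; cells exposed to compound for about 48 hours before fixation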). An outline of the steps:
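Read-out: neuron number by high-content imaging of betaIII-tubulin (Alexa Fluor-488) and Hoechst-labelled rat primary cortical cells.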

A short description of assay [8]: CCTE_Mundy_HCI_Cortical_NOG_BPCount: CCTE's Neurite Outgrowth Assay in rat cortical cells for Branch Point Count, Mundy Lab (AID 2284237).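 Also: branch points counted about two days after chemical exposure.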 An outline of the steps: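 Measured 50.33 h after dosing, this morphology endpoint uses rat primary cortical cultures labelled for betaIII-tubulin. Branch points are quantified by high-content imaging, with DMSO as negative control and baseline.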

Assay [9] can be described thus: CCTE_Mundy_HCI_hNP1_Casp3_7: CCTE's Caspase-Glo 3/7 Assay in human neuroprogenitor cells for Apoptosis, Mundy Lab (AID 2284240). In outline:
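Apoptosis is scored by activated caspase-3/7 luminescence in WA09-derived neural progenitor cells, measured 26.5 h after chemical dosing. Values represent gain of signal relative to DMSO vehicle.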

Assay [10] is described as follows: CCTE_Mundy_HCI_hNP1_CellTiter: CCTE's Cell Titer-Glo 2 Assay in human neuroprogenitor cells for Viability, Mundy Lab (AID 2284241; active = hit-call score of the fitted dose curve at least 0.9, where 1 is the maximum). An outline of the steps:
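Human neural progenitor cells (hNP1, WA09-derived) were plated on poly-L-ornithine/laminin and grown 40 to 44 hours at 37 °C, 5% CO2 before chemical addition. Twenty-four hours later, ATP was measured by CellTiter-Glo luminescence; loss of signal versus DMSO indicates reduced viability.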
For orientation: Cellular ATP, detected with luciferase, serves as a proxy for viable cell number.

A short description of assay [11]: IUF_NPC2c_oligodendrocyte_migration_120hr: Leibniz Research Institute for Environmental Medicine (IUF) 120-hour Neural Progenitor Cell Migration Assay for Oligodendrocyte Migration (NPC2c) (AID 2284297).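 Also: O4-positive oligodendrocyte migration distance divided by radial glia migration distance.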 An outline of the steps: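 Human fetal cortex-derived neural progenitor spheres (0.3 mm) were plated on poly-D-lysine/laminin in N2 differentiation medium and exposed to 7 concentrations for 120 h, with half-medium renewal at day 3. Oligodendrocyte migration distance was normalized to radial glia migration, relative to DMSO.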

Assay [12] can be described thus: IUF_NPC2a_radial_glia_migration_120hr: Leibniz Research Institute for Environmental Medicine (IUF) 120-hour Neural Progenitor Cell Migration Assay for Radial Glia Migration (NPC2a) (AID 2284298). An outline of the steps: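 Single 0.3 mm primary human fetal-cortex (GW 16-19) NPC spheres were plated on poly-D-lysine/laminin in N2 differentiation medium and exposed from day 0 for 120 h, half-medium refreshed day 3. Migration distance came from Hoechst nuclei-density imaging, relative to DMSO.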

Assay [13] in a line: IUF_NPC2b_neuronal_migration_120hr: Leibniz Research Institute for Environmental Medicine (IUF) 120-hour Neural Progenitor Cell Migration Assay for Neuron Migration (NPC2b) (AID 2284300). In outline:
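Primary human fetal cortex neural progenitor spheres (0.3 mm) plated on poly-D-lysine/laminin in N2 differentiation medium, exposed 120 h with half-medium refresh at day 3. TUBB3-stained neuron distance from sphere core, normalized to radial glia migration, versus DMSO.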

The nature of assay [14]: IUF_NPC3_neuronal_differentiation_120hr: Leibniz Research Institute for Environmental Medicine (IUF) 120-hour Neuronal Differentiation Assay (NPC3) (AID 2284301). An outline of the steps:
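Value is percent TUBB3-positive neurons among Hoechst-stained nuclei in the migration area, scored by trained CNN after 120 h differentiation. Primary hNPC spheres on poly-D-lysine/laminin, N2 medium, continuous dosing from day 0, half-refeed day 3; DMSO reference.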

Assay [15] is described as follows: IUF_NPC4_neurite_length_120hr: Leibniz Research Institute for Environmental Medicine (IUF) 120-hour Neuronal Morphology Assay for Neurite Length (NPC4) (AID 2284302). An outline of the steps: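 Neurite length, the mean in um across TUBB3-stained neurons, is derived by skeletonization of high-content images after 120 h differentiation. Compound exposure, 7 concentrations plus solvent control, ran from plating of hNPC spheres on poly-D-lysine/laminin, with medium half-replaced on day 3.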

Assay [16] in a line: IUF_NPC5_oligodendrocyte_differentiation_120hr: Leibniz Research Institute for Environmental Medicine (IUF) 120-hour Oligodendrocyte Differentiation Assay (NPC5) (AID 2284304; active = hit-call score of the fitted dose curve at least 0.9, where 1 is the maximum;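 also: primary human fetal neural progenitor spheres plated to migrate and differentiate; share of O4-positive cells among Hoechst nuclei found by CNN image analysis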). An outline of the steps:
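Primary human fetal (GW 16-19) neural progenitor spheres (0.3 mm) plated on poly-D-lysine/laminin in N2 differentiation medium, exposed from day 0 for 120 h with half-medium refresh at day 3; O4-positive cells as percent of Hoechst nuclei, CNN-identified, versus DMSO.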

A short description of assay [17]: IUF_NPC2-5_cytotoxicity_72hr: Cytotoxicity Assessment at 72 hours in the Leibniz Research Institute for Environmental Medicine (IUF) Neural Progenitor Cell Migration and Differentiation Assay for Cytotoxicity (NPC2-5) (AID 2284306; active = hit-call score of the fitted dose curve at least 0.9, where 1 is the maximum;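 also: LDH release into supernatant measured by resorufin fluorescence marking membrane damage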). In outline: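 Membrane-integrity cytotoxicity at 72 h, read as LDH-driven resorufin fluorescence in supernatant. hNPC spheres from fetal cortex differentiate on coated plates in N2 medium, 37C, 5% CO2; seven serial compound concentrations plus solvent control (DMSO ≤0.1%).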

A short description of assay [18]: IUF_NPC2-5_cytotoxicity_120hr: Cytotoxicity Assessment at 120 hours in the Leibniz Research Institute for Environmental Medicine (IUF) Neural Progenitor Cell Migration and Differentiation Assay (NPC2-5) (AID 2284307; active = hit-call score of the fitted dose curve at least 0.9, where 1 is the maximum). An outline of the steps:
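Human fetal neural progenitor spheres (0.3 mm, GW 16-19 cortex) were plated on poly-D-lysine/laminin in N2 differentiation medium and exposed for 120 h, with half-medium refresh at day 3. LDH release into supernatant was read by resorufin fluorescence.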

Assay [19] can be described thus: IUF_NPC2-5_cell_number_120hr: Cell Number Assessment at 120 hours in the Leibniz Research Institute for Environmental Medicine (IUF) Neural Progenitor Cell Migration and Differentiation Assay (NPC2-5) (AID 2284308).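 Also: count of Hoechst-stained nuclei in migration zone around plated human neural progenitor spheres.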 In outline:
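Primary human fetal neural progenitor spheres (GW 16-19, 0.3 mm) plated on poly-D-lysine/laminin in N2 differentiation medium, exposed from day 0 for 120 h with half-medium refresh at day 3; Hoechst-positive nuclei counted in migration area versus DMSO control.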

A short description of assay [20]: IUF_NPC2-5_viability_120hr: Viability Assessment at 120 hours in the Leibniz Research Institute for Environmental Medicine (IUF) Neural Progenitor Cell Migration and Differentiation Assay (NPC2-5) (AID 2284312). An outline of the steps:
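Alamar blue resorufin fluorescence read after 5 days of differentiation, with compound present from day 0 and replenished at day 3. Primary hNPC spheres on laminin-coated plates, 37C; seven concentrations plus solvent control, fitted against DMSO.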

Assay [21] can be described thus: CCTE_Mundy_HCI_iCellGluta_NOG_NeuriteLength: CCTE's Neurite Outgrowth Assay in iCellGluta cells for Neurite Length, Mundy Lab (AID 2284318; active = hit-call score of the fitted dose curve at least 0.9, where 1 is the maximum). In outline: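 Automated high-content imaging of betaIII-tubulin (Alexa Fluor-488) and Hoechst-stained cells gave neurite length, normalized to the DMSO baseline.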
Assay [22] is described as follows: IUF_NPC1_cytotoxicity_72hr: Cytotoxicity Assessment at 72 hours in the Leibniz Research Institute for Environmental Medicine (IUF) Neural Progenitor Cell Proliferation Assay (NPC1) (AID 2284332; active = hit-call score of the fitted dose curve at least 0.9, where 1 is the maximum;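 also: rising LDH signal means more cytotoxicity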). In outline: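 Cytotoxicity by LDH membrane-integrity assay on medium supernatants, fluorescence via resazurin reduction, after 3-day single exposure of primary hNPC spheres at 37C, pH 7.2-7.6 with growth factors. Fitted upward against baseline.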

Assay [23] can be described thus: CCTE_Mundy_HCI_iCellGluta_NOG_NeuriteCount: CCTE's Neurite Outgrowth Assay in iCellGluta cells for Neurite Count, Mundy Lab (AID 2284342; active = hit-call score of the fitted dose curve at least 0.9, where 1 is the maximum;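 also: chemical exposure about 48 hours starting 2 hours after plating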).

Structures are written as SMILES. Results filed as inconclusive are left out. Active and inactive are the calls of the source. The calls were made as follows, unless noted: active = hit-call score of the fitted dose curve at least 0.9, where 1 is the maximum; inactive = score below 0.9.

By AC50 is commonly meant the midpoint of the concentration-response curve, whichever way the signal moves. With `CCOP(=O)(OCC)SCSC(C)(C)C`, the AC50 was 49.5 µM (active) in assay [1]; 84.1 µM (active) in assay [7]; 62.1 µM (active) in assay [8]; 0.875 µM (active) in assay [12]; 9.83 µM (active) in [21]; 21.9 µM (active) in [23]. Moreover, the call in assay [2], in assay [3], in [4], in assay [5], in assay [6] and in [9] was inactive. In addition, the result in [10], in [11], in assay [13], in assay [14], in assay [15] and in assay [16] was inactive. For the same compound, the compound was called inactive in assay [17], in assay [18], in assay [19], in assay [20] and in assay [22].

(Values after PubChem BioAssay (EPA / NIEHS).)
